Measurements: article PMC5540273 (PLoS ONE, 2017)

Assays:
Settings in all cases: concentration: 1 μM, replicates: in singlicate; n = 1
[1] = test system: T1, MEK5
T1 construct: gene MAP2K5

[2] = test system: T2, MEK6
T2 construct: gene MAP2K6

[3] = test system: MELK
[4] = test system: MERTK
[5] = test system: MET
[6] = test system: T3, MINK
T3 construct: gene MINK1

[7] = test system: MKK7
[8] = test system: MKNK1
[9] = test system: MKNK2
[10] = test system: T4, MLCK
T4 construct: gene MYLK3
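Further: KINOMEscan kinase panel screen.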

Structure (SMILES)	%Inh [1] [%]	%Inh [2] [%]	%Inh [3] [%]	%Inh [4] [%]	%Inh [5] [%]	%Inh [6] [%]	%Inh [7] [%]	%Inh [8] [%]	%Inh [9] [%]	%Inh [10] [%]
Cl.c1ccc(-c2ccc3c(Nc4ccc5[nH]ncc5c4)ccnc3c2)nc1 [GW440137]	89	0	15	0	0	43	0	5	18	15
Cc1ccc(C)c(NC(=O)NC2CCN(c3ccnc(Nc4ccc(F)cc4)n3)C2)c1 (centres unmarked) [GSK1379720]	50	0	0	21	0	0	0	0	0	22
Nc1ncnc2c1nc(-c1ccccc1)n2-c1ccccc1 [SKF-97293]	32	27	0	0	10	16	38	0	18	23
c1ccc(Oc2ccc(Nc3ccnc4cc(-c5ccc(CNCCN6CCOCC6)o5)ccc34)cc2)nc1 [GW567145]	100	0	0	9	0	37	0	0	19	10
Cn1cc(-c2ccc3c(c2)CCN3C(=O)Cc2cccc(Cl)c2)c2c(N)ncnc21 [GSK2606590]	99.8	0	0	79	45	0	28	21	23	6
NCCCC(NC(=O)c1cc(Br)c(-c2ccnc3[nH]ccc23)s1)c1ccccc1.O=C(O)C(F)(F)F.O=C(O)C(F)(F)F (centres unmarked) [GSK1287544]	7	0	54	55	6	27	16	0	83	47
FC(F)(F)c1ccc(/C=C/c2cncnc2Nc2ccc3[nH]c(Cc4ccccc4)nc3c2)cc1 [GW709199]	32	0	0	4	16	1	0	0	0	0
CCn1c(-c2nonc2N)nc2c(C#CC(C)(C)O)ncc(OCCCCN)c21.O=C(O)C(F)(F)F.O=C(O)C(F)(F)F [GSK507274]	0	0	1	30	0	0	0	0	11	13
COc1cccc(NC(=O)NC2CCN(c3ccnc(Nc4cc(OC)c(OC)c(OC)c4)n3)C2)c1 (centres unmarked) [GSK1379763]	99.9	0	0	15	0	0	0	36	65	0
O=C(NC1CCN(c2ccnc(Nc3ccc(F)cc3)n2)C1)c1cc2ccccc2s1 (centres unmarked) [GSK1379716]	8	1	0	38	0	0	0	3	7	8
COc1cc(Nc2nccc(-c3c(-c4cccc(NC(=O)c5c(F)cccc5F)c4)nn4ccccc34)n2)cc(OC)c1OC [GSK323521]	79	3	3	59	58	8	32	7	22	9
CCc1ccc(-c2ccc3c(c2)-c2c(cnn2C)S(=O)(=O)N3C)cc1	0	0	0	0	26	0	0	0	0	1
Cl.NC(=O)c1cccc(Nc2nccc(Nc3ccc(Oc4c(Cl)cccc4Cl)c(Cl)c3)n2)c1 [GW659009]	97.5	0	0	0	0	90.2	17	0	1	0
O=C(Nc1cccc(-c2nn3ncccc3c2-c2ccnc(Nc3ccccc3)n2)c1)c1c(F)cccc1F [GSK198271]	99.9	59	0	79	43	23	27	11	7	8
COc1cc(Nc2ncc3c(C)nc(-c4cc5ccccc5[nH]4)n3n2)cc(OC)c1OC [GW869516]	78	0	49	56	0	1	0	0	0	36
Cc1ccc(C(=O)N2CC[C@@H](O)C2)cc1-n1c(C)cc(OCc2ccc(F)cc2F)c(Br)c1=O	0	0	0	0	0	0	0	0	0	0

Structure (SMILES)	%Inh [1] [%]	%Inh [2] [%]	%Inh [3] [%]	%Inh [4] [%]	%Inh [5] [%]	%Inh [6] [%]	%Inh [7] [%]	%Inh [8] [%]	%Inh [9] [%]	%Inh [10] [%]
CN1CCN(CCCNc2nccc(-c3c(-c4ccc(F)cc4)nn4cc(C(F)(F)F)ccc34)n2)CC1 [GW621581]	25	0	0	26	0	17	0	0	1	4
CC(C)c1nc(-c2cccc(NS(=O)(=O)c3c(F)cccc3F)c2F)c(-c2ccnc(Nc3ccc(N4CCOCC4)nc3)n2)s1 [GSK2008607]	99.9	59	81	79	85	60	0	12	96	0
O=C(O)C(F)(F)F.O=C(O)C(F)(F)F.O=c1[nH]ccc2nc(N[C@@H]3CCCNC3)nc(Nc3ccc(S(=O)(=O)N4CCOCC4)cc3)c12 [GSK2177277]	100	86	100	100	90.2	98.1	81	7	59	90.8
Cl.c1ccc(-c2ccc3c(Nc4ccc5[nH]ccc5c4)ccnc3c2)nc1 [GW440138]	83	0	0	34	0	75	0	2	0	0
Clc1ccc(-c2nn3ncccc3c2-c2ccnc(Nc3ccc4c(c3)OCCO4)n2)cc1 [GW829116]	33	20	0	0	0	23	0	0	0	0
Cc1ccc(F)c(C(=O)Nc2cccc(-c3nn4ccccc4c3-c3ccnc(Nc4cccc(F)c4)n3)c2)c1F [GSK361061]	95	18	12	75	58	17	10	21	0	5
O=c1[nH]cc(-c2ccc(N3CCOCC3)cc2)c2sc(-c3cn[nH]c3)cc12 [GSK2276055]	8	29	17	7	0	26	0	0	9	19
Cn1cc(-c2[nH]c3cc(NC(=O)[C@H](N)C4CCCCC4)cc4c3c2C=NNC4=O)cn1	100	3	60	95.1	5	96.5	0	100	100	84
COc1cc(Nc2nccc(-c3c(-c4cccc(NC(=O)c5c(F)cccc5F)c4)nn4ncccc34)n2)cc(OC)c1OC [GSK327238]	99.9	51	31	90.2	79	44	0	5	5	47
O=C(Nc1cccc(-c2nn3ccccc3c2-c2ccnc(Nc3cccc(C(F)(F)F)c3)n2)c1)c1c(F)cccc1F [GSK292658]	80	0	0	37	0	2	0	0	1	0
C[C@@H]1CC[C@@H](C(=O)Nc2ccccc2)CN1c1cc(-c2ccc3c(N)n[nH]c3c2)nc(N)n1 [GSK2286062]	4	8	31	39	0	9	0	0	12	16
Cc1cccc(NC(=O)Nc2ccc(Oc3ncnc4ccn(C)c34)cc2)c1	25	0	0	9	19	3	0	3	88	0
Cc1cccc(Nc2nc(N[C@H]3CCNC3)ncc2C(N)=O)c1.Cl [GSK2197149]	99.8	50	20	37	0	76	4	0	51	24
CN1CCN(Cc2cccc(-c3ccc4c(Nc5ccc(Oc6ccccc6)cc5)ccnc4c3)c2)CC1 [GW578342]	100	0	16	0	5	9	7	8	51	1
COc1cc(Nc2nccc(N3CCC(NC(=O)c4cc5ccccc5s4)C3)n2)cc(OC)c1OC (centres unmarked) [GSK1379760]	88	0	15	45	31	0	38	30	21	0
COc1ccc(CNC(=O)NC2CCN(c3ccnc(Nc4ccc(F)cc4)n3)CC2)cc1 [GSK1379788]	9	0	0	0	0	0	0	2	0	0
